Values joined by “and” are separate entries in the source; they are usually repeats but may differ in a detail not shown here. Identical values can stand only once. About 79,000 compounds went through this panel and 15% of them were active in at least one assay; those are over-represented in the sample as a whole. Active and inactive are the calls of the source. Cut-off read from the data, not from the text of the source: active = growth inhibition above about 70%; inactive = the rest.

Drawing on PubChem BioAssay (NCI), this text covers growth inhibition for 15 compounds.

This assay in a line: NCI Yeast Anticancer Drug Screen. Data for the cln2 rad14 strain (AID 165).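 Note: 0% = growth equal to vehicle treated cultures.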 To be noted: S. cerevisiae cln2 rad14 strain, at 50.0 µM, stronger effect = higher value. An outline of the steps: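 Strain: cln2 rad14 yeast, altered in cell cycle control and DNA damage repair. Read-out: growth inhibition vs vehicle.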
As for `O=[N+]([O-])c1cc[n+]([O-])cc1`, the growth inhibition is 50.1% (inactive) and 7.4% (inactive).

As to `CC1(C)CC(=O)C(/C=N/c2nc(-c3ccccc3)cs2)=C(O)C1`, the growth inhibition was 45.4% (inactive).

On to `Nc1nc(N)c2nc(CNc3ccc(C(=O)NC(CCC(=O)O)C(=O)O)cc3F)cnc2n1` (stereo not given), for which the growth inhibition is -5.05% (inactive).

Regarding `COC(=O)CC1(O)C(/C=C/c2ccccc2)C(C(=O)OC)C(=O)C(C(=O)OC)C1C(=O)OC` (stereo not given), the growth inhibition is -0.7% (inactive).

For the compound `CC(C)(C)c1ccc(NS(=O)(=O)c2ccc(N)cc2)cc1`, the growth inhibition was 98.4% (active).

Take `CCN(CC)CCNc1ccc([N+](=O)[O-])c2nc3ccccc3c(N)c12`: the growth inhibition was 36.6% (inactive).

With `CCCCN(CCCC)C(=O)/C=C/c1ccccc1`, the growth inhibition is 68% (inactive).

Consider `O=c1[nH]c(-c2ccccc2)nc2c1sc1nc3ccccc3n12`, for which the growth inhibition is 5.95% (inactive).

Take `O=[N+]([O-])c1ccc2c(c1)/C(=N/N=C1c3ccccc3Cc3ccccc31)c1cc([N+](=O)[O-])cc([N+](=O)[O-])c1-2`: the growth inhibition is 85.8% (active).

In the case of `CC(C)C(C)/C=C\C(C)C1CCC2C3=CC=C4CC(O)CCC4(C)C3CCC21C` (stereo not given), the growth inhibition is 35.4% (inactive).

As for `O=C1Nc2ccc(Br)cc2C1=Nc1ccc2c(c1)OCO2`, the growth inhibition is 7.55% (inactive).

On to `CCCCOCn1c(=O)[nH]c(=O)c2cc(Br)ccc21`, for which the growth inhibition is 17.8% (inactive).

Turning to `Cc1ccc(S/C(=C\C(=O)O)c2ccccc2)cc1`, the growth inhibition was 47.5% (inactive).

In the case of `O=[N+]([O-])/C=C/c1cc(Cl)c(/C=C/[N+](=O)[O-])cc1Cl`, the growth inhibition is 62.1% (inactive).

With `Cc1cc(S(=O)(=O)Nc2nnc3cnc4ccccc4n23)c(S)cc1Cl`, the growth inhibition was 52% (inactive).
